Only some compounds are listed: those with a hit (about 0.24% of all), similar ones and a draw of the others.
NPYLR7 ag: agonists of mosquito NPYLR7 receptor, primary screen, cell-based, Aedes aegypti, calcium fluorescence, mosquito biting behavior. Aedes aegypti neuropeptide Y-like receptor 7 (NPYLR7). HEK293T NPYLR7/Galpha15, GCaMP6s calcium fluorescence. activation, % at 10 µM. 0.15% of 270,000 active; in the data active = activation above about 40%
mcGAS inh: cyclic GMP-AMP synthase inhibitors, mouse, primary biochemical chemiluminescence. AID 1259399, 2018. Q8C6L5. recombinant cGAS, Kinase-Glo ATP depletion luminescence. inhibition, % at 12.5 µM. 0.15% of 160,000 active
Target sequence (Q8C6L5 whole entry, looked up): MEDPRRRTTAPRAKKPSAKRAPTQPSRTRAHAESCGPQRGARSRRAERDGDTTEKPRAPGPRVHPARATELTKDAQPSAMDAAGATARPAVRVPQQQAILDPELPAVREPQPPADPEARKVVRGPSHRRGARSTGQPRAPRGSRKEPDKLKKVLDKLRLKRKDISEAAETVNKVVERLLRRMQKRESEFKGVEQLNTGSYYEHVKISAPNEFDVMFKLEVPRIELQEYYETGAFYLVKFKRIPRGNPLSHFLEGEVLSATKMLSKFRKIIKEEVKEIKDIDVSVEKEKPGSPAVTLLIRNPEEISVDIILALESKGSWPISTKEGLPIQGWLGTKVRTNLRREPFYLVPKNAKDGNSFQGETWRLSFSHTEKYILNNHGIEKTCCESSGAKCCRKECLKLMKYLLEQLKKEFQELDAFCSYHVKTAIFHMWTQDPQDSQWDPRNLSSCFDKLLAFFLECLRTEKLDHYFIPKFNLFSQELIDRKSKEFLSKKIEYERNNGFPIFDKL
hcGAS inh: Primary biochemical luminescence assay for human cyclic GMP-AMP synthase inhibitors; Q8N884; recombinant h-cGAS, ATP depletion, Kinase-Glo luminescence; inhibition, % at 12.5 µM; 0.081% of 290,000 active; AID 1259398, 2018
Numbers stand for hits; . = inactive; / = no result shown; ! = not active in a repeat. Rule as the data show it, unless noted: active = inhibition above about 40%; inactive = the rest.

SMILES	NPYLR7 ag	mcGAS inh	hcGAS inh
C=CCn1c(=NC(=O)c2ccc(C(C)=O)cc2)sc2cccc(OC)c21	.	.	.
COc1cc(-c2nc3n(n2)C(c2ccc(O)cc2)C(C(N)=O)=C(C)N3)cc(OC)c1OC (centres undefined)	51	/	.
Fc1cnc(N2CC(c3ccncc3)C2)nc1N1CCOCC1	.	.	.
N#CC(C#N)=C1C=C2C=C(N3CCCC3)CCC2CC1 (centres undefined)	90.0	.	.
C=CCC1=CC(=Cc2c(N)n3nc(Cc4cccs4)sc3nc2=O)C=C(OC)C1=O	94.9	/	.
O=c1n(CCNc2cc3c(cc2Cl)OCCO3)nc2ccccn12	.	/	.
O=C1NC(=S)N/C1=C\c1cc(Br)c(O)c(Br)c1	.	.	.
O=C(NCCC12CC3CC(CC(C3)C1)C2)c1ccc2c(=O)n3c(nc2c1)CCCCC3	.	/	.
CC1(C)CC(c2nccn2CCOc2ccccc2)CCO1 (centres undefined)	.	/	.
COc1ccc(C(=O)N2CCC3(CC2)CN(C2CCC2)CC3CO)cn1 (centres undefined)	/	.	48
COc1ccc(N=Cc2c(O)n(-c3ccccc3)c(=O)c3ccccc23)c(OC)c1	.	.	.
Cc1ccc(Nc2nc(NCCN(C)C)nc3nccnc23)c(C)c1	.	/	.
NC(=S)N/N=c1\oc2cc(O)ccc2cc1-c1nc2ccccc2[nH]1	66.7	/	.
COc1ccccc1-c1cc(C(=O)NCCCN2CCOCC2)n2nc(-c3ccccc3)cc2n1	/	.	.
CC(=O)Nc1sc2c(c1-c1nc3ccccc3s1)CCN(C(C)C)C2	.	104	78
O=C(CCCSc1nnc(Cc2ccccc2)n1-c1ccc(Cl)c(Cl)c1)NCCc1ccc(Cl)cc1Cl	/	.	.
COCCN(CC(=O)N1CCc2sccc2C1c1ccccc1)C(=O)c1ccc(OC)cc1 (centres undefined)	.	.	.
COc1cccc2c1C(=O)c1c(O)c3c(c(O)c1C2=O)C[C@@](O)(C(C)=O)C[C@@H]3O[C@H]1C[C@H](N)[C@H](O)[C@H](C)O1	.	/	60!
Cc1ccc(S(=O)(=O)NCCC(=O)C(C#N)c2ccccn2)cc1 (centres undefined)	.	.	.
N#C/C(=C\c1ccc(O)c(O)c1)C(=O)Nc1ccccc1	147	.	.
C[C@@H](NC(=O)CN1Cc2ccc(N3CCOCC3)nc2C1=O)c1ccccc1	61.2	.	.
COc1ccc2nc(N(CC3CCCO3)C(=O)C3CCCN3S(C)(=O)=O)sc2c1 (centres undefined)	.	/	.
CCc1cn[nH]c1C1CCCN(C(=O)c2csc(Cc3ccccc3)n2)C1 (centres undefined)	.	.	55
CCN(CC)CC(=O)N1N=C(c2ccc(Cl)cc2)CC1c1ccco1 (centres undefined)	.	.	.
O=C(NCCSc1ccc(Cl)cc1)c1ccc2c(=O)n3c(nc2c1)CCC3	82	/	.
SMILES	NPYLR7 ag	mcGAS inh	hcGAS inh
Cn1nc2c(c1NC(=O)c1ccc(S(C)(=O)=O)cc1)CCC2	.	/	.
CCn1nc(-c2cc(Br)cs2)nc2c(=O)n(C)c(=O)nc1-2	.	60	.
COc1cc(C(=O)C=Cc2ccc(OC(F)F)cc2)ccc1O	.	.	.
Cc1cc(N2CCCC(c3ccn[nH]3)C2)c2cc3c(cc2n1)OCO3 (centres undefined)	.	/	.
O=C(CSc1ccc(-c2ccc(-n3ccnc3)cc2)nn1)NCc1ccc(Cl)cc1	.	.	.
CC[C@@]1(O)C(=O)OCc2c1cc1n(c2=O)Cc2cc3c(CN(C)C)c(O)ccc3nc2-1	88	/	.
O=C1NN=C(c2ccccc2)C/C1=N/Nc1ncnc2ccccc12	.	.	.
COc1ccc(C(=O)C=Cc2cc(OC)c(O)c(OC)c2)cc1F	64	.	.
CCCc1nc(C(=O)N2CCCC(c3[nH]ncc3CC)C2)cs1 (centres undefined)	.	.	.
O=[N+]([O-])c1c[n+]([O-])n(-c2cccc(Cl)c2)n1	74	.	.
COc1cccc(NC(=O)N2CCN(c3nc(CCc4ccccc4)nc4sc(C)c(C)c34)CC2)c1	.	.	.
Cn1c(=O)c2c(nc(N3CCCC3)n2Cc2ccccc2)n(C)c1=O	.	.	.
Cc1cc(C)c2c(c1)OC/C(=C\c1csnn1)C2=O	.	45	.
CCOC(=O)C1=C(C)NC(C)=C(C(=O)OC)C1c1ccc(Cl)c(Cl)c1 (centres undefined)	.	.	.
Cc1cc(Cl)cc2sc(N(Cc3ccccn3)C(=O)C3CC3)nc12	.	.	.
COc1ccc(-n2ccnc2-c2ccc(C#CC(C)(C)O)cc2)cn1	57	/	.
O=C(CCl)Nc1nc(-c2ccccc2Cl)cs1	.	60.3	.
COc1cccc(-n2c(O)c(C=Nc3cc(OC)ccc3OC)c3ccccc3c2=O)c1	51.8	.	.
COc1ccc(Oc2nc3c(C)cccn3c(=O)c2/C=C(\C#N)c2nc3ccccc3s2)cc1	.	.	.
COc1ccc(-c2[nH]ncc2CN2CCCC(CN3CCOCC3)C2)c(OC)c1 (centres undefined)	.	/	.
O=S(=O)(O)c1cc(N=C=S)ccc1/C=C/c1ccc(N=C=S)cc1S(=O)(=O)O	.	/	86
COc1ccc(CN2CCN(Cc3cccn3-c3ncccn3)CC2CCO)c(F)c1 (centres undefined)	.	/	.
CC(C)(NC(=O)CCc1cccs1)c1ccc(Br)cc1	.	/	.
CC(=O)[C@]1(O)Cc2c(O)c3c(c(O)c2[C@@H](O[C@H]2C[C@H](N)[C@H](O)[C@H](C)O2)C1)C(=O)c1ccccc1C3=O	100	96	69
N#Cc1cccc(C(=O)N2CCN(C(c3ccccc3)c3ccccc3)CC2)c1	.	.	.
SMILES	NPYLR7 ag	mcGAS inh	hcGAS inh
Cc1nn(C)c2ncc(C(=O)NC(C3CC3)C3CC3)cc12	.	/	.
COc1cc(C=C2C(=O)N(C)C(=O)N(C)C2=O)cc([N+](=O)[O-])c1O	.	46	.
CS(=O)c1ccc(NC(=O)c2n[nH]c3c2CCCC3)cc1 (centres undefined)	.	/	.
CN(C)CCNC(=O)CN1Cc2ccc(N3CCOCC3)nc2C1=O	.	.	.
O=C1C(=Cc2ccco2)Sc2ccccc21	.	/	.
CN1C(=S)N(CCCN2CCOCC2)C(=O)/C1=C\c1ccc2c(c1)OCO2	.	.	.
COc1cc(C=NOCc2cccc3ccccc23)ccc1OC(F)F	.	/	.
COc1ccc(-n2ccnc2-c2cccc(OC)c2OC)cn1	.	.	.
COc1ccc(Cn2cnc3c4cc(F)ccc4n(CC(=O)NCCC4=CCCCC4)c3c2=O)cc1	/	.	.
O=C(O)C1Nc2c(O)cccc2C2C=CCC12 (centres undefined)	.	.	.
O=C(CCOc1ccccc1-c1ccccc1)N1CCCN(CC2CCCO2)CC1 (centres undefined)	.	/	.
COc1cccc(-c2nc3ccc(Br)cn3c2NCc2ccccc2)c1	.	89!	.
COc1cc(/C=C2/SC(=S)N(CC(=O)O)C2=O)cc(Br)c1O	.	.	.
CCOC(=O)c1c(C2CC2)csc1NC(=O)COC(=O)C1=COCCO1	.	/	.
O=C1/C(=C/c2csnn2)COc2c1ccc(Cl)c2Cl	.	/	.
